From PubChem
Only some compounds are listed: those with a hit (about 3.3% of all), similar ones and a draw of the others.
697 NFkB inh – inhibitors of the PMA/ionomycin-induced NF-kB reporter in 697 B cells; 697 B-cell NF-kB luciferase reporter, 16 h; AID 435022; inhibition, % at 4 µM; hit rate 0.33% among 330,000; in the data active = inhibition above about 35%
SMARCA2 act – SMARCA2 function activation, primary screen; MG213 cells, MMTV-luciferase reporter, dexamethasone, overnight; AID 652017; hit rate 1% among 370,000; activation, % at 9.1 µM; in the data active = activation above about 7.8%
Jurkat NFkB inh – lowers PMA/ionomycin-induced NF-kB signal in Jurkat cells. hit rate 0.53% among 330,000. inhibition, % at 4 µM. PMA/ionomycin-induced NF-kB luciferase reporter, luminescence; in the data active = inhibition above about 50%
Gli-Sufu block – antagonists of Gli-Sufu signaling. Sufu-KO-LIGHT fibroblasts, Gli luciferase reporter luminescence. hit rate 0.74% among 340,000. inhibition, % at 5 µM;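 active = inhibition above about 55%, limit read from the data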
esBAF inh – inhibitors of esBAF chromatin remodeling in mouse ES cells | AID 602393 | reporter increase, % at 12.5 µM | hit rate 2% among 350,000 | Bmi1-luciferase knock-in reporter, 24 h; 100% = twice the neutral-well signal; in the data active = activation above about 40%;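 also: a rise in the Bmi1 reporter signal indicates esBAF inhibition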
SMARCA2 conf – confirmation of SMARCA2 (BRM) function activators; shares compounds with SMARCA2 act; MG213 cells, MMTV-luciferase with dexamethasone, luminescence, overnight; MG213 cells expressing E1A, Rb sequestered; DMSO wells 0%, reference activator 100%; activation, % at 9.1 µM; hit rate 30% among 3,500; AID 652260;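 active = activation above its plate's cutoff, the mean activation of tested wells plus 3 SD, cut at about 7.9% in these data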
VP16 Luc act – GAL4-VP16 reporter activation counter-screen | hit rate 41% among 3,500 | activation, % at 9.1 µM | shares compounds with SMARCA2 act | HEK293 GAL4-VP16 pG5luc reporter, luciferase luminescence; scaled: DMSO wells 0%, SAHA wells 100%;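 active = activation above the solvent-only control well mean plus 3 SD, averaged across control plates, cut at about 5.2% in these data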
Large screens that a line does not name were inactive (follow-up assays come after a bar, where shown).

C[C@H]1CCCCO[C@@H](CN(C)C)[C@@H](C)CN([C@@H](C)CO)C(=O)c2cc(NC(=O)C3CCCCC3)ccc2O1	none (no result: 697 NFkB inh, SMARCA2 act, Jurkat NFkB inh, Gli-Sufu block)
CCCNC(=O)N(C)C[C@H]1Oc2ncc(C3=CCCCC3)cc2C(=O)N([C@@H](C)CO)C[C@H]1C	none (no result: 697 NFkB inh, SMARCA2 act, Jurkat NFkB inh, Gli-Sufu block)
CC1(C)COC(c2cc3c(cc2Br)OCO3)OC1	SMARCA2 act 8.1 (no result: 697 NFkB inh, Jurkat NFkB inh) | SMARCA2 conf inactive | VP16 Luc act inactive
C[C@H](CO)N1C[C@H](C)[C@@H](CN(C)C(=O)NC2CCCCC2)Oc2c(NS(=O)(=O)c3ccc(Cl)cc3)cccc2C1=O	none (no result: 697 NFkB inh, SMARCA2 act, Jurkat NFkB inh, Gli-Sufu block)
CC1(CC(=O)N/N=C/c2ccc(-c3ccc(C(=O)O)cc3)o2)OCCO1	none
CCC(=O)N[C@H]1C=C[C@H](CC(=O)NCc2ccccc2OC)O[C@@H]1CO	none (no result: 697 NFkB inh, SMARCA2 act, Jurkat NFkB inh, Gli-Sufu block)
COc1ccc(CCNC(=O)c2ccc3nc(N4CCCCC4)sc3c2)cc1OC	SMARCA2 act 10.1, esBAF inh 51.0 | SMARCA2 conf inactive | VP16 Luc act 8.5
O=C(COC(=O)c1cc[n+]([O-])cc1)Nc1ccccc1Cl	SMARCA2 act 10.6 (no result: esBAF inh) | SMARCA2 conf inactive | VP16 Luc act inactive
Cc1cc(/C=C2/SC(=S)N(c3cccc(Cl)c3)C2=O)c(C)n1-c1cccnc1	none
C[C@@H]1CN([C@H](C)CO)C(=O)c2cc(C3=CCCCC3)cnc2O[C@H]1CN(C)Cc1ccccc1	none (no result: 697 NFkB inh, SMARCA2 act, Jurkat NFkB inh, Gli-Sufu block)
Cc1occc1C(=O)NNC(=O)c1ccccc1C(=O)O	SMARCA2 act 12 (no result: esBAF inh) | SMARCA2 conf inactive | VP16 Luc act inactive
O=C1CCCCC1Sc1nnc(Nc2ccccc2)s1 (configuration not stated)	SMARCA2 act 8.8, esBAF inh 71.3 | SMARCA2 conf inactive | VP16 Luc act 7.7
COc1ccc(C(=O)Oc2c(CN3CCOCC3)cc(Cl)c3cccnc23)cc1	none
COc1ccc(NC(=O)Nc2ccc3c(c2)C(=O)N([C@@H](C)CO)C[C@H](C)[C@@H](CN(C)S(=O)(=O)c2cn(C)cn2)OCCCC[C@@H](C)O3)cc1	none (no result: 697 NFkB inh, SMARCA2 act, Jurkat NFkB inh, Gli-Sufu block)
CN(C)CC(=O)N1[C@@H]2c3cccc(=O)n3C[C@H]1[C@H](CO)[C@H]2C(=O)NCc1ccccc1	none (no result: 697 NFkB inh, SMARCA2 act, Jurkat NFkB inh, Gli-Sufu block)
CCC(=O)N1[C@@H]2c3ccc(/C=C/c4ccccc4)c(=O)n3C[C@@H]2[C@@H](CO)[C@@H]1C(=O)OC	none (no result: 697 NFkB inh, SMARCA2 act, Jurkat NFkB inh, Gli-Sufu block)
Nc1ccc2nc(-c3ccc(Cl)cc3)[nH]c2c1	none (no result: Gli-Sufu block)
Cc1occc1C(=O)N/N=C/c1ccccc1[N+](=O)[O-]	SMARCA2 act 8.2 (no result: esBAF inh) | SMARCA2 conf inactive | VP16 Luc act 9.0
O=[N+]([O-])c1cccc(-c2ncc3ccccn23)c1	none (no result: esBAF inh)
O=C(CSc1ccccc1F)Nc1ccc2c(c1)OCO2	SMARCA2 act 11.3 | SMARCA2 conf inactive | VP16 Luc act 5.7
COCC(C)NC(=O)c1noc2c1CCc1cc(OC)ccc1-2 (configuration not stated)	SMARCA2 act 9.7 (no result: esBAF inh) | SMARCA2 conf inactive | VP16 Luc act 11.1
CCOc1ccc(C2C(C(=O)c3ccco3)=C(O)C(=O)N2CCCn2ccnc2)cc1OCC (configuration not stated)	none
C/C(CC(=O)Nc1ccc2c(c1)OCCO2)=N\NC(=O)c1ccccc1F	SMARCA2 act 8.7 | SMARCA2 conf inactive | VP16 Luc act inactive
CO[C@@H]1CN(C)C(=O)c2cc(NC(=O)NC3CCCCC3)ccc2OC[C@H](C)N(C(C)=O)C[C@@H]1C	none (no result: 697 NFkB inh, SMARCA2 act, Jurkat NFkB inh, Gli-Sufu block)
COc1cccc(Nc2nc(-c3cccnc3)cs2)c1	SMARCA2 act 10.6, esBAF inh inconclusive | SMARCA2 conf 13.2 | VP16 Luc act 6.6
C[C@H]1CCCCO[C@H](CN(C)S(=O)(=O)c2ccc(F)cc2)[C@@H](C)CN([C@@H](C)CO)C(=O)c2cc(NC(=O)Nc3ccc(F)cc3)ccc2O1	none (no result: 697 NFkB inh, SMARCA2 act, Jurkat NFkB inh, Gli-Sufu block)
CN1[C@@H]2Cn3c(ccc(-c4ccc(F)cc4)c3=O)[C@H]1[C@@H](C(=O)NC1CCC1)[C@@H]2CO	none (no result: 697 NFkB inh, SMARCA2 act, Jurkat NFkB inh, Gli-Sufu block)
COCC1CCN(Cc2nc(COc3ccccc3)no2)C1 (configuration not stated)	SMARCA2 act 8.3 | SMARCA2 conf inactive | VP16 Luc act inactive
COc1ccc(C(=O)Nc2nnc(SCC(=O)NC3CC3)s2)cc1	SMARCA2 act 8.2 | SMARCA2 conf inactive | VP16 Luc act 12.7
O=c1c(Cl)c(NCCCO)cnn1-c1nc2ccccc2[nH]1	SMARCA2 act 22 | SMARCA2 conf 17 | VP16 Luc act 18
O=[N+]([O-])c1cccnc1N/N=C/c1ccccc1O	none
